The list is not random: actives were taken first. Their share in the collection is about 2.4%.
MBD2 inh – inhibitors of MBD2 binding to methylated DNA, primary screen, biochemical, TR-FRET, DNA-binding domain, human. inhibition, % at 4.4 µM. Methyl-CpG-binding domain protein 2 (Homo sapiens), Q9UBB5. MBD2 binding to methylated oligonucleotide. 370,000 compounds, 0.31% hits; in the data active = inhibition above about 13%
PLCb3 inh – human PLC-beta3 inhibitors, primary screen, biochemical, fluorescence; Purified PLC-beta3, fluorogenic substrate; 370,000 compounds, 0.18% hits; 1-phosphatidylinositol 4,5-bisphosphate phosphodiesterase beta-3 (Homo sapiens), Q01970; inhibition, % at 12.2 µM; AID 720704, 2013; in the data active = inhibition above about 11%
LEDGF integ inh – blockers of LEDGF/p75-dependent integrase strand transfer – biochemical, TR-FRET, high throughput, primary screen. TR-FRET IN-LEDGF/p75 DNA integration, Eu/Cy5. inhibition, % at 3.7 µM. 370,000 compounds, 0.64% hits. AID 743269, 2014;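 active = inhibition above the screen-wide mean plus 3 SD, cut at about 13% in these data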;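 note: signal is the Cy5 over europium emission ratio at 671 and 618 nm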
PLC-gamma1 inh – PLC-gamma1 enzyme inhibitors, primary screen, biochemical, fluorescence, purified enzyme | 1-phosphatidylinositol 4,5-bisphosphate phosphodiesterase gamma-1 (Homo sapiens), P19174 | fluorogenic substrate | inhibition, % at 12.2 µM | 370,000 compounds, 0.84% hits; in the data active = inhibition above about 9.5%
UHRF1 MBD2 ctr – UHRF1 methylated DNA binding inhibitors, primary screen, counter-screen for MBD2 inhibitor project, biochemical, TR-FRET, human UHRF1, single concentration. E3 ubiquitin-protein ligase UHRF1 (Homo sapiens), Q96T88. inhibition, % at 4.4 µM. 370,000 compounds, 0.75% hits. UHRF1 binding to methylated oligo; in the data active = inhibition above about 21%;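 note: UHRF1 SRA domain binding a hemimethylated CpG hairpin DNA probe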
Each line names hits and unclear results; the compound was inactive in the other large screens.

COc1ccc(S(=O)(=O)N(C)C[C@@H]2Oc3c(NC(=O)Nc4ccccc4)cccc3C(=O)N([C@@H](C)CO)C[C@H]2C)cc1	none
CC(C)OC(=O)CSc1nc2ccccc2s1	UHRF1 MBD2 ctr 23.2
CC(C)C[C@@H](CNCC(=O)[C@H](Cc1c[nH]c2ccccc12)NC(=O)c1[nH]cnc1C(=O)N[C@@H](C)CN)NC(=O)c1nc[nH]c1C(=O)N[C@@H](Cc1ccccc1)C(=O)O	UHRF1 MBD2 ctr 21
CCCCNC[C@@]12CO[C@H](c3ccc(Cl)cc3)N1[C@@H](c1ccc(Cl)cc1)SC2	none
Cc1ccc(C(=O)NC2CCS(=O)(=O)C2)cc1S(=O)(=O)N1CCCCC1 (stereo not drawn)	UHRF1 MBD2 ctr 25
CCC(C)NC(=O)c1cc2cc3ccc(OC)cc3nc2s1 (stereo not drawn)	none
CCCCn1c(N)c(N(CC(C)C)C(=O)c2cc3c(s2)CCCCC3)c(=O)[nH]c1=O	UHRF1 MBD2 ctr 57
COc1c(CC=C(C)C)cc(C2CC(=O)c3c(O)cc(O)cc3O2)cc1CC=C(C)C (stereo not drawn)	none
CCn1c(COc2ccccc2)nnc1SCC(=O)Nc1ccc(Oc2ccccc2)cc1	none
O=C(NC1CCN(Cc2ccccc2)CC1)c1cncc(Br)c1	UHRF1 MBD2 ctr 21.0
CCN1CCN(Cc2c(O)ccc3c2O/C(=C\c2ccccc2)C3=O)CC1	none
O=S(=O)(NC1CCCC1)c1ccc(S(=O)(=O)N2CCN(c3ccccc3)CC2)cc1	none
Cc1ccccc1CN1[C@@H](C)[C@H](c2ccccc2)Oc2cccc(NCCc3ccccc3)c2S1(=O)=O	UHRF1 MBD2 ctr 21
O=C(c1cncc(Br)c1)N1CCN(S(=O)(=O)c2ccc3ccccc3c2)CC1	LEDGF integ inh 23.1
CS(=O)(=O)N1CCC(C(=O)NCc2ccncc2)CC1	none
CC1CCCN(Cc2c(O)ccc3c2O/C(=C\c2ccco2)C3=O)C1 (stereo not drawn)	LEDGF integ inh 29
NS(=O)(=O)c1cccc(NC(=O)c2cc(=O)c3ccccc3o2)c1	none
Cc1ccc(C(=O)N/C(=C/c2ccc(F)cc2)C(=O)NCc2ccncc2)cc1	UHRF1 MBD2 ctr 23
COc1ccc(Cc2nnc(SCC(=O)NC3CCCC3)o2)cc1	UHRF1 MBD2 ctr 44.8
CC(C)CCn1nnnc1C(c1ccc(F)cc1)N1CCC(C(N)=O)CC1 (stereo not drawn)	UHRF1 MBD2 ctr 21.7
COC(=O)C1CN(Cc2ccc(F)cc2)CCS(=O)(=O)N1Cc1cn(Cc2ccccc2)nn1 (stereo not drawn)	none
Cc1ccc(CC(=O)N(Cc2ccccc2)c2ccccn2)cc1	none
COC(=O)[C@]12C[C@H](CC(=O)NCc3ccc(C)o3)C(=O)N(Cc3ccc4c(c3)OCO4)C1=C[C@H](C(C)(C)C)O[C@@H]2C	none
O=C(c1cccc(F)c1)N1CCCC(c2nc(-c3cccs3)no2)C1 (stereo not drawn)	none
OC(c1ccccc1)(c1ccccc1)C1CCN(CCCOc2ccc(C(F)(F)F)cc2)CC1	none
COCc1c(C(=O)N/N=C/c2ccc(C)o2)nnn1-c1nonc1N	UHRF1 MBD2 ctr 25
Cc1ccc(NCc2nc3ccccc3n2C)cc1	none
O=S(=O)(CC1NCc2ccccc21)NCc1ccc(F)cc1 (stereo not drawn)	none
c1ccc(CNC2CCC23CCC(c2ccccc2)CC3)cc1 (stereo not drawn)	UHRF1 MBD2 ctr 81
CCOc1ccc2ccccc2c1/C=N/NC(=O)CNC(=O)Cc1ccccc1	UHRF1 MBD2 ctr 23
CCOC(=O)NC[C@@]1(C(=O)OC)CC(=O)N(C)[C@@H]1c1ccccc1	none
Cc1ccc(C2CC(=O)C=C(NCc3ccccc3)C2)cc1 (stereo not drawn)	UHRF1 MBD2 ctr 36
C=CCN1[C@@H](C)COc2cccc(N3CCSCC3)c2S1(=O)=O	none
CCOc1ccccc1NC(=O)C1=C(C)NC(=O)NC1c1cccc(OC)c1OC (stereo not drawn)	UHRF1 MBD2 ctr 23
Cc1ccc(OCC(=O)NNC(=O)c2cccnc2)cc1	UHRF1 MBD2 ctr 27
C[C@@H]1CN([C@H](C)CO)S(=O)(=O)c2ccc(Br)cc2O[C@H]1CN(C)C(=O)Nc1ccccc1	UHRF1 MBD2 ctr 21
COC(=O)[C@]12C[C@H](CC(=O)NCc3cccs3)C(=O)N(Cc3ccc(Cl)cc3Cl)C1=C[C@H](C(C)(C)C)O[C@@H]2C	none
O=C(N[C@@H]1C[C@@H]2O[C@@H](CO)CC[C@@H]2O[C@@H]1CCc1ccc(-c2cccnc2)cc1)c1cccc(F)c1	none
CCOn1c(-n2nc(C)cc2C)nc2ccccc2c1=O	none
CC[C@]12c3[nH]c4ccc(OC)cc4c3CCN1C(=O)C(CC(=O)NCc1cccc(C(F)(F)F)c1)C[C@@H]2C(=O)N1CCN(C(=O)c2ccco2)CC1 (stereo partly drawn)	PLC-gamma1 inh 11.4
CN1CCc2cc3c(c4c2[C@H]1[C@H](O)c1ccccc1-4)OCO3	MBD2 inh 66, UHRF1 MBD2 ctr 35
CCN(CC)c1cc2c(c3c1ccn3C)C1CCC2O1 (stereo not drawn)	none
COc1cccc(CC2(CO)CCCN(Cc3ccc(CN4CCCCC4)s3)C2)c1 (stereo not drawn)	UHRF1 MBD2 ctr 27
COC(=O)[C@@H]1[C@H](O[Si](C)(C)C(C)(C)C)C2OC2C[C@H]1S(=O)(=O)c1ccccc1 (stereo partly drawn)	none
CCC(C(=O)Nc1ccccc1N1CCCC1)c1cccc(OC)c1 (stereo not drawn)	none
COc1ccc(-n2nc(C(=O)NCc3ccco3)c3c4ccccc4n(C)c3c2=O)cc1	UHRF1 MBD2 ctr 30.5
CC(C)C[C@@H](CN)NC(=O)c1nc[nH]c1C(=O)N[C@@H](Cc1c[nH]c2ccccc12)C(=O)CNC[C@H](C)NC(=O)c1nc[nH]c1C(=O)N[C@@H](C)C(=O)O	UHRF1 MBD2 ctr 24
CCc1ccc(Nc2ncc3c(n2)CC(C)(C)CC3=O)cc1	UHRF1 MBD2 ctr 42
COc1ccccc1N1CCN(C(=O)c2ccc3c(c2)CCN3S(=O)(=O)c2ccccc2)CC1	PLC-gamma1 inh 11
Cc1ccc(S(=O)(=O)N2CCOCC2)cc1C(=O)OCC(=O)NC1CCS(=O)(=O)C1 (stereo not drawn)	UHRF1 MBD2 ctr 21
COc1ccc(/C=N/N2C(=O)CSC2=S)cc1	UHRF1 MBD2 ctr 63
O=C(Nc1ccc(F)cc1Cl)C1CCCN1S(=O)(=O)c1cccc2cccnc12 (stereo not drawn)	none
COC(=O)C1CN(Cc2cn(Cc3ccc(OC)cc3)nn2)CCS(=O)(=O)N1Cc1ccc(OC)cc1 (stereo not drawn)	none
[C-]#[N+][C@]12C(=O)[C@H](C=C(Cl)[C@@]1(C)C=C)C(C)(C)[C@H]1C(=O)N(C)c3cccc2c31	none
Cc1ccc(C)c(NC(=O)COC(=O)CNC(=O)C2CCCCC2)c1	UHRF1 MBD2 ctr 52
C[C@@H]1CN([C@@H](C)CO)S(=O)(=O)c2ccc(C#CC3CCCCC3)cc2O[C@@H]1CN(C)Cc1cccnc1	UHRF1 MBD2 ctr 23.7
O=C(CSc1nc2ccccc2nc1N1CCCCC1)N1CCN(S(=O)(=O)c2cc(Cl)ccc2Cl)CC1	none

Compound activity deposited in PubChem BioAssay by The Scripps Research Institute Molecular Screening Center.
